Compound activity from PubChem.
In the library only some 0.49% were active in any assay of this set; here they are far more common.
EPAC1 ag – EPAC1 (human) agonism. O95398. EPAC1 agonist qHTS, biochemical assay; response scale: 100% = response to 6.5 mM cAMP. Potency, µM (titrated, usually from 154 µM), inactives show at the highest dose activation, usual class: activators. 0.073% of 360,000 active; further: nearly all actives have a fitted effect of over 60% in size
Target sequence (O95398 whole entry, looked up): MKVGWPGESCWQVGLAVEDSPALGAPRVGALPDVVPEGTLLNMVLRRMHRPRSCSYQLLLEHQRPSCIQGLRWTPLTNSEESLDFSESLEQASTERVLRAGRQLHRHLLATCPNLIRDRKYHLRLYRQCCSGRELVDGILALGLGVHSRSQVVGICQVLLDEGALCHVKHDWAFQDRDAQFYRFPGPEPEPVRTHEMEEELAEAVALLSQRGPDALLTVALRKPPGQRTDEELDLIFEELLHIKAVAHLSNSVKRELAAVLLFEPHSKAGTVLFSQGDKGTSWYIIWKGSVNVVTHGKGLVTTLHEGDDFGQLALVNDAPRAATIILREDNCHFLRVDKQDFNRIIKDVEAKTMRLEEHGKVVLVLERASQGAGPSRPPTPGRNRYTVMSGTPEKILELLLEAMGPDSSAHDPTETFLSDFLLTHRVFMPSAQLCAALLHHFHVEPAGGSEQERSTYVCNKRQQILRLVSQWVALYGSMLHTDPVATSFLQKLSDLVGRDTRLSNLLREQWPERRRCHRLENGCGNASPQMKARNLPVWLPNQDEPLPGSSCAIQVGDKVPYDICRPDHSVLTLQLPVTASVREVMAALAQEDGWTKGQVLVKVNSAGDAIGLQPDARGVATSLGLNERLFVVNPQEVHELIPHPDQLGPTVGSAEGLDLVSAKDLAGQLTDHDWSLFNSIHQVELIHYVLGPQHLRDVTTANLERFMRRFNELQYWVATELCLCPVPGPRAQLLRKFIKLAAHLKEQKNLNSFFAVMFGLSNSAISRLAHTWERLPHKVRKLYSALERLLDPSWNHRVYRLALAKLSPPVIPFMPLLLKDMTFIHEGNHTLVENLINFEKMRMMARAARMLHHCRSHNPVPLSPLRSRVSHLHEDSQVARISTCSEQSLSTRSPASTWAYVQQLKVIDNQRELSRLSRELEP
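Compounds were pinned as a concentration titration into mixtures of EPAC1 (100 nM), BODIPY-GDP-loaded Rap1B (250 nM) and GDP (50 uM). After 5 min at room temperature, fluorescence was followed for 30 min; activity was scaled to 6.5 mM cAMP.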
EPAC2 antag – antagonists of human EPAC2 | Q8WZA2 | EPAC2 GEF exchange of Rap1B-BODIPY-GDP, fluorescence | Potency, µM (titrated, usually from 114 µM), for inactives: top-dose activity, negative = inhibition, hits mostly inhibitors | 0.18% of 360,000 active; further: on the % scale 0 is the no-effect control and ±100 the full control effect; nearly all actives have a fitted effect of over 45% in size
EPAC2 agonist – agonists of human EPAC2 (RAPGEF4) | Q8WZA2 | EPAC2 activation, biochemical qHTS; response scale: 100% = 6.5 mM cAMP response | Potency, µM (series often up to 154 µM), for inactives: at the highest dose activation, usual class: activators | 0.079% of 360,000 active | AID 720711; further: nearly all actives have a fitted effect of over 50% in size
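Each well held 100 nM EPAC2, 250 nM RAP1B-BODIPY-GDP and 50 uM GDP. Fluorescence, read at 5-min intervals to 30 min, was referenced to a 6.5 mM cAMP positive control.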
EPAC1 antagonist – blocks human EPAC1 exchange factor; O95398; EPAC1 GEF assay, Rap1b-BODIPY-GDP exchange fluorescence; Potency, µM (top dose mostly 115 µM), without a hit: at the highest dose activity change, negative = inhibition, most hits filed as inhibitors; 0.14% of 360,000 active; AID 720709;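 further: plate controls were vehicle for no effect and positive control for full effect; nearly all actives have a fitted effect of over 50% in size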
USP1-UAF1 inh – blocks the human USP1/UAF1 deubiquitinase complex; O94782; recombinant USP1/UAF1, Ub-Rhodamine cleavage fluorescence; Potency, µM (series often up to 57.1 µM), without a hit: at the top dose activity change, negative = inhibition, usual class: inhibitors; 0.23% of 390,000 active; AID 743255; further: on the % scale 0 is the no-effect control and ±100 the full control effect; nearly all actives have a fitted effect of over 60% in size
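Step one: compound is pinned into 1nM USP1/UAF1 in HEPES pH 7.8 buffer with TCEP. Step two: 15 min room-temperature incubation. Step three: Ub-Rho (150nM final) starts cleavage, tracked by fluorescence over six one-minute reads.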
The depositor's hits bear a star; i = inactive; ? = inconclusive; / = no result given; ! = not confirmed by another sample. The call rests on the fitted dose curve; in most records, active means well fitted curve in the direction sought with a large enough effect; inconclusive means small, poorly fitted or top-dose-only effect, or another doubt; inactive means no such curve, though single readings can be large; an effect the other way counts as inactive or inconclusive. Potency means the concentration at half of the fitted maximal effect.

SMILES | EPAC1 ag | EPAC2 antag | EPAC2 agonist | EPAC1 antagonist | USP1-UAF1 inh
CC(=O)N1CCc2cc(Br)cc(S(=O)(=O)CCC(=O)N3CCN(c4cccc(C)c4C)CC3)c21 | / | / | / | / | -11%
COC(=O)CC1(c2ccc(OC)cc2)C(=O)c2ccccc2C1=O | 6% | 45µM* | 4% | 6% | -5%
Cc1ccc(S(=O)(=O)N2[C@@H](c3ccc(Cl)cc3)C(C(=O)O)=C[C@H]2CC2CCCC2)cc1 | -18% | -28% | 4% | -25% | -16%
COc1cc2c(cc1OC)n(CC(=O)c1cccc(Cl)c1)c(=O)n1nc(CCn3nc(C)cc3C)nc21 | / | / | / | / | -5%
Cc1cc(O)c(C(=O)/C=C/c2cccc([N+](=O)[O-])c2)c(=O)o1 | -6% | -4% | 6% | 56µM* | -14%
O=C(CCl)N1c2ccccc2Oc2ccc3ccccc3c21 | ? | 1% | 2% | 83% | 22µM*
Cc1ccc(S(=O)(=O)NCCc2nnc3ccc(SCC(=O)Nc4ccc(F)cc4F)nn23)cc1 | / | / | / | / | -14%
O=C(O)c1ccc(NC2=C(n3nnc4ccccc43)C(=O)c3ccccc3C2=O)cc1 | 6% | -13% | 15% | -11% | 16µM*
CCOC(=O)c1c(C)[nH]c(C)c1S(=O)(=O)N(C)CC(=O)N1CCN(c2cccc(C)c2C)CC1 | / | / | / | / | -22%
C=C1CCN([C@@H](Cc2ccccc2)C(=O)O)S(=O)(=O)c2ccccc21 | 0% | 16% | 7% | 1% | -6%
COc1cc2nc(N3CCNCC3)nc(N)c2cc1OC | 9% | 32µM* | 23% | ? | -25%
CC(=O)Oc1ccc2c(c1)Oc1cc(OC(C)=O)ccc1C21OC(=O)c2ccccc21 | / | 40µM* | i | ? | i
O=c1c2sc3ccccc3c2n(Cc2cccc(C(F)(F)F)c2)c(=O)n1-c1ccccc1 | / | / | / | / | -24%
CCOC(=O)C1=C(C)NC(C)=C(C(=O)OCC)C1 | ? | 5% | 1% | 10% | 22µM*!
CCOC(=O)C1=C(C)N=c2s/c(=C\c3ccc(OCC(=O)O)cc3)c(=O)n2C1c1ccc(OC(C)C)cc1 (stereo not drawn) | -10% | 3% | -29% | 56µM* | ?
Cc1cc(C(=O)C(=O)Nc2nnc(C(C)C)s2)c(C)n1-c1ccccc1 | / | / | / | / | -25%
COc1cc2c(cc1OC)C(COc1ccc(F)cc1)N(C(C)=O)CC2 (stereo not drawn) | -5% | ? | 2% | 6% | -12%
Cc1ccc(Nc2c([N+](=O)[O-])ccc3nonc23)c(C)c1 | -10% | -1% | 4% | -16% | -22%
COc1cc2c(cc1OC)C1(C)N(CC2)C(C(C)=O)=NN1c1ccc(Cl)cc1 (stereo not drawn) | 15% | 25µM* | 18% | -21% | -14%
CCOc1ccccc1NC(=O)Cn1cc(C(=O)c2cccc(OC)c2)c(=O)c2ccc(C)nc21 | / | / | / | / | -20%
CCCN1C(=O)C(NC(=O)c2ccccc2OC)(C(F)(F)F)C(C(=O)OC)=C1C (stereo not drawn) | / | / | / | / | -6%
CCn1cc(C(=O)NCCCOC)c(=O)c2cc(S(=O)(=O)N3CCc4ccccc4C3)ccc21 | / | / | / | / | -17%
COc1ccc(CC(=O)Nc2cc(-c3cn4cccnc4n3)ccc2OC)cc1 | / | / | / | / | 4%
CCOC(=O)Nc1sc(C)nc1-c1ccccc1 | 5% | -6% | 7% | -1% | -4%
O=C(O)c1cc(Cl)ccc1-c1ccc(/C=C/c2cc(C(F)(F)F)[nH]c(=O)n2)o1 | 89µM* | 273% | 100µM* | 473% | 28µM*
SMILES | EPAC1 ag | EPAC2 antag | EPAC2 agonist | EPAC1 antagonist | USP1-UAF1 inh
CCCN1CCCc2cc(CN)ccc21 | 7% | -1% | 9% | -8% | 16µM*
CC(C)c1nc2ccc(C(=O)NCCCN3CCN(c4cccc(Cl)c4)CC3)cc2o1 | / | / | / | / | -1%
CCOc1cc(/C=C(\C#N)C(=O)Nc2cccc(C(=O)O)c2)cc(Br)c1OC(=O)c1ccc(OC)cc1 | 9% | 50µM* | -2% | ? | -22%
Nc1cccc2c(O)cc(S(=O)(=O)O)cc12 | ? | -30% | ? | -21% | 25µM*
CCOc1ccc(CC(=O)Nc2c(C(=O)c3ccc(Cl)cc3)oc3ccccc23)cc1OCC | / | / | / | / | -18%
N#Cc1ccc(/C=C\c2nccc3c2[nH]c2ccccc23)cc1 | ? | ? | 12% | -7% | 22µM*
O=C(O)c1[nH]c2ccccc2c1C(c1ccccc1)c1c(C(=O)O)[nH]c2ccccc12 | -10% | -9% | -4% | -23% | -23%
Cc1cc(/C=C2\SC(=S)NC2=O)cc(C)c1O | 7% | 16µM* | 1% | ? | -10%
Cc1ccc(C)c(S(=O)(=O)N2CCN(C(=O)CCc3c[nH]c4ccccc34)CC2)c1 | 12% | -19% | 4% | 6% | -25%
COc1ccccc1NS(=O)(=O)c1ccc(N/N=C/c2ccccc2OCC(=O)O)c([N+](=O)[O-])c1 | 3% | -11% | 11% | ? | -11%
Cc1cccc(NC(=O)C(=O)NCC(c2cccnc2)N2CCc3ccccc32)c1C (stereo not drawn) | / | / | / | / | 12%
Cc1nnc(Nc2ccc(S(N)(=O)=O)cc2)c2ccccc12 | 6% | 1% | 3% | 2% | -28%
CCOC(=O)c1ccccc1NC(=O)CCOc1ccccc1 | / | / | / | / | 16%
Cc1cccc(NS(=O)(=O)c2ccc3c(c2)CC(C)N3C(=O)C2CCC2)c1C (stereo not drawn) | / | / | / | / | -9%
Cc1cccc2cc3c(N)c(C(=O)Nc4ccc(N5CCOCC5)cc4)sc3nc12 | 14% | -1% | 28% | -4% | 0%
CCc1ccc2c(c1)NC(=O)C2(C)Cc1ccc(F)cc1 (stereo not drawn) | -17% | 45µM* | -4% | -8% | /
COc1ccc(OC)c(/C=c2\sc3nc(-c4cccs4)nn3c2=O)c1 | 112µM* | 205% | 100µM* | -4% | 32µM*
CCc1ccc(NC2=CC(=O)C(=O)c3ccccc32)cc1 | -40% | -8% | 0% | -23% | 28µM*
CCOC(=O)C1Nc2ccc(C(=O)O)cc2C2C=CCC12 (stereo not drawn) | 20% | 1% | 9% | 6% | 18µM*
COCCn1c(SCC(=O)c2c[nH]c3ccccc23)nc2cc(C(=O)NCC(C)C)ccc2c1=O | / | / | / | / | -11%
CCC1CN(C(=O)Nc2cc(C)ccc2OC)c2cc(Cl)ccc2O1 (stereo not drawn) | / | / | / | / | 1%
Cc1c(CCC(=O)O)c(=O)oc2c(C)c3occ(-c4ccc(Cl)cc4)c3cc12 | ? | -14% | ? | 40µM* | ?
COc1ccc(NS(=O)(=O)c2ccc(O)c(NC(=O)c3cc4c(C)nn(-c5ccc(F)cc5)c4s3)c2)cc1 | -17% | -4% | -8% | 50µM* | ?
O=C(c1ccco1)[C@@H]1[C@@H]2C(=O)N(c3ccc(Br)cc3)C(=O)[C@@H]2C2c3ccccc3C=CN21 (stereo partly drawn) | 0% | -1% | -11% | -13% | 16µM*
O=C1NN(c2ccccc2)C(=O)/C1=C\c1ccc(-c2cc([N+](=O)[O-])ccc2O)o1 | -6% | 79µM* | -23% | -4% | -28%
